PubChem BioAssay (NCATS)
Inconclusive results are not listed. Entries that show only a call come without a potency. Values without a mark were called inactive. Calls of active or inactive are those of the source. Unless noted, calls come from the whole dose curve; as a rule, active = well fitted curve in the direction sought with a large enough effect; inconclusive = small, poorly fitted or top-dose-only effect, or another doubt; inactive = no such curve, though single readings can be large; an effect the other way counts as inactive or inconclusive.

How the values were obtained:
[1] = target: Rap guanine nucleotide exchange factor 3 (Homo sapiens) (UniProt O95398); experiment: Confirmatory qHTS for antagonist of cAMP-regulated guanine nucleotide exchange factor 3 (EPAC1) (AID 1645880); conditions: EPAC1 Rap1B-BODIPY-GDP exchange, fluorescence; activity, negative = inhibition: at 115 µM (top of the series); note: nearly all actives have a fitted effect of over 55% in size; note: potency is the fitted concentration of half-maximal effect
Chain of Rap guanine nucleotide exchange factor 3 (Homo sapiens) (O95398 whole entry, looked up): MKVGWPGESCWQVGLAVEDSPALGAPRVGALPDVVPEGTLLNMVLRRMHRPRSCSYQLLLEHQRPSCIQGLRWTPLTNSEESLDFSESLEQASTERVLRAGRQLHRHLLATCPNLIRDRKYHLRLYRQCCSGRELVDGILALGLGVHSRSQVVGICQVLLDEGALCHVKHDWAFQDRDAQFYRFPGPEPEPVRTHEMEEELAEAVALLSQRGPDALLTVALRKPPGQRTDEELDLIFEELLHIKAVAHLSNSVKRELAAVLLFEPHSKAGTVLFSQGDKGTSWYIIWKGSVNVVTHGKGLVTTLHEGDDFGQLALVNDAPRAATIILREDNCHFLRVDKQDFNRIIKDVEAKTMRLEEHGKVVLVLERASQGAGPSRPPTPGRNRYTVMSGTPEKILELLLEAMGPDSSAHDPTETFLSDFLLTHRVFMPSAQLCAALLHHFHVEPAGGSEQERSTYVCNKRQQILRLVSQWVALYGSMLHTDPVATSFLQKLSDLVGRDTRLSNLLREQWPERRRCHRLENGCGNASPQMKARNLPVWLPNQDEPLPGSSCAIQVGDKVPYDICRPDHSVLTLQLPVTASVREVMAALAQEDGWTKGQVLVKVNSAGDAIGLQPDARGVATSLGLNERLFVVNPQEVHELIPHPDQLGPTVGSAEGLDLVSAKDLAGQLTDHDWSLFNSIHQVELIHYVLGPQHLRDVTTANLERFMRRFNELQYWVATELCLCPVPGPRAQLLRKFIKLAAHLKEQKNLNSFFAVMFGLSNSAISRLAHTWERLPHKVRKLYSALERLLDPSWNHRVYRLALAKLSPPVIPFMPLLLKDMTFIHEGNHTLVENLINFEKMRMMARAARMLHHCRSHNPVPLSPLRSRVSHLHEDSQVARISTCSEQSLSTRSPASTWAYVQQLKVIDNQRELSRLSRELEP
Method in brief: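 Released BODIPY-GDP fluoresces less than Rap1-bound BODIPY-GDP; the signal is followed at 480/540 nm at 5-min intervals over 30 min, after 5 min at room temperature. Reactions contain 100 nM EPAC1, 250 nM RAP1B-BODIPY-GDP and 50 uM GDP; results are normalized to ATA and DMSO.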

[2] = target: Rap guanine nucleotide exchange factor 4 (Homo sapiens) (UniProt Q8WZA2); experiment: Confirmatory qHTS for agonist of cAMP-regulated guanine nucleotide exchange factor 4 (EPAC2) (AID 1645884); conditions: EPAC2 GEF activity, Rap1B-BODIPY-GDP fluorescence; series mostly up to 154 µM;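 note: nucleotide exchange releases bodipy-GDP from Rap1 and this lowers its fluorescence; nearly all actives have a fitted effect of over 65% in size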; note: potency is the fitted concentration of half-maximal effect
Chain of Rap guanine nucleotide exchange factor 4 (Homo sapiens) (Q8WZA2 whole entry, looked up): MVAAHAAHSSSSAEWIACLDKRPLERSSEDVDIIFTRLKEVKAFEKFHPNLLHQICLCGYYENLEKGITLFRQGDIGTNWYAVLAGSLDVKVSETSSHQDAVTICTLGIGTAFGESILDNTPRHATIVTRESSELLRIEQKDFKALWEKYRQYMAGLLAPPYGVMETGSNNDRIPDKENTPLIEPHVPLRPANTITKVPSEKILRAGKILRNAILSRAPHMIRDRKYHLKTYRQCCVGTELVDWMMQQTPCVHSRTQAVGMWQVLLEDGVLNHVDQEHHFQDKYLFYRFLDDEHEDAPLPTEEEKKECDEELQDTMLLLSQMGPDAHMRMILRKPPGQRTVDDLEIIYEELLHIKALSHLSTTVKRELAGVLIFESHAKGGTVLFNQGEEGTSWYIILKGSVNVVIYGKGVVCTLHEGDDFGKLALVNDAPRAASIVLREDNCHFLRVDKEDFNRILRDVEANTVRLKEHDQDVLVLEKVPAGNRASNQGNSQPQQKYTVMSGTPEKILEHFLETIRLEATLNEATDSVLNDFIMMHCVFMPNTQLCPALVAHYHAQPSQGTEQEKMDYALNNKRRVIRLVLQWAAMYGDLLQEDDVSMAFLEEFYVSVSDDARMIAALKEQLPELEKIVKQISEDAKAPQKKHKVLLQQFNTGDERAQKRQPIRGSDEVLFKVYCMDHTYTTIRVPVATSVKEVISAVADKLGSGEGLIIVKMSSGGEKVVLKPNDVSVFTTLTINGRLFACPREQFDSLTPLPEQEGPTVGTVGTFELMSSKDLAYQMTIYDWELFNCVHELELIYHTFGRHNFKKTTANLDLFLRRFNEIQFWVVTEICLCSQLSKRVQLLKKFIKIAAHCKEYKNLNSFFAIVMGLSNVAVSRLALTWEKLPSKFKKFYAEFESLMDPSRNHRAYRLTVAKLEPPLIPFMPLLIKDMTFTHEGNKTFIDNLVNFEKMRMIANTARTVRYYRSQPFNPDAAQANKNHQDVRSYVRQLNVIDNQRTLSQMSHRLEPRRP

[3] = target: Rap guanine nucleotide exchange factor 4 (Homo sapiens) (UniProt Q8WZA2); experiment: Confirmatory qHTS for antagonist of cAMP-regulated guanine nucleotide exchange factor 4 (EPAC2) (AID 1645885); conditions: EPAC2 Rap1B-BODIPY-GDP exchange fluorescence, biochemical; series mostly up to 12.7 µM; note: nearly all actives have a fitted effect of over 25% in size; note: potency is the fitted concentration of half-maximal effect
[4] = target: Rap guanine nucleotide exchange factor 3 (Homo sapiens) (UniProt O95398); experiment: Counterscreen qHTS for antagonist of cAMP-regulated guanine nucleotide exchange factor 3 (EPAC1) (AID 1645888); conditions: Rap1B-BODIPY-GDP nucleotide exchange, fluorescence; series mostly up to 154 µM
Method in brief: (§1)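 Measured: fluorescence of BODIPY-GDP bound to Rap1B, which falls as exchange proceeds. Conditions include 50 uM competing GDP, 5 and 30 min reads, and a later cAMP challenge for antagonist detection.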

[5] = target: Rap guanine nucleotide exchange factor 3 (Homo sapiens) (UniProt O95398); experiment: Counterscreen qHTS for agonist of cAMP-regulated guanine nucleotide exchange factor 3 (EPAC1) (AID 1645889); conditions: EPAC1 Rap1B-BODIPY-GDP exchange, fluorescence; series mostly up to 154 µM; note: nearly all actives have a fitted effect of over 40% in size; note: potency is the fitted concentration of half-maximal effect
Method in brief: as §1

[6] = AP1 Signaling Pathway (AID 357; active = well fitted curve in either direction with a large enough effect, not every such curve was filed as active;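 note: ME-180 reporter cells stimulated with EGF at its EC50 level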); conditions: ME-180 AP-1-bla reporter, EGF-induced, beta-lactamase ratio, 5 h; at 7.69 µM (top of the series) unless noted
Method in brief: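 Titration-series screen for positive or negative modulators of EC50 EGF-induced signaling in ME-180 cells carrying an AP-1-driven beta-lactamase reporter. After 5 hours at 37 degrees Celsius, CCF4 460nm/530nm emission ratio gave %Activity; AC50 values derived.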

[7] = qHTS Assay for Identification of Small Molecule Agonists for Hypoxia Response Element Signaling Pathway (AID 914; active = well fitted activation curve with a large enough effect in the signal ratio, with a control signal flat, not every such curve was filed as active; the % refers to the signal ratio; note: potency is the fitted concentration of half-maximal effect); conditions: ME-180 (cervical carcinoma) HRE-bla reporter, beta-lactamase ratio, CoCl2, 17 h; activation: active compounds read high
Method in brief: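 In Opti-MEM containing 0.5% dialyzed FBS and 10 mM HEPES, ME-180 HRE-bla cells received a compound titration and EC50 CoCl2. They were incubated 17 hours, then CCF4-loaded 2.5 hours at room temperature before ratio reading.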

N#CC1=C(N)OC2=C(CC/C2=C\c2ccccc2)C1c1ccccc1 (centres undefined)
Potency [1]: inactive
Potency [2]: 112 µM (active)
Potency [3]: inactive
Potency [4]: inactive
Potency [5]: inactive

COC(=O)c1cc2oc(C)cc2n1Cc1cc(C)ccc1C
Potency [1]: inactive
Potency [2]: inactive
Potency [3]: inactive
Potency [4]: inactive

Oc1c(C(c2ccccc2)N2CCN(c3ccccc3)CC2)sc2nc(-c3ccco3)nn12 (centres undefined)
Potency [1]: inactive
Potency [2]: inactive
Potency [3]: inactive
Potency [4]: inactive

COc1ccc2oc(C)c(C(=O)c3ccccc3)c2c1
Potency [1]: inactive
activation [2]: 5.91% [at 17.1 µM, percent relative to cAMP agonist control]
Potency [3]: inactive
activity change, negative = inhibition [4]: 1.7% [at 30.8 µM]
activation [5]: 7.36% [at 30.8 µM]

O=c1oc2cc(O)ccc2cc1-c1nc2c(s1)CCc1ccccc1-2
Potency [1]: inactive
Potency [2]: 100 µM (active)
Potency [3]: inactive
Potency [4]: inactive
Potency [5]: inactive

CN(C)c1ccc(/C=C/C(=O)c2cccc(Br)c2)cc1
Potency [1]: inactive
activation [2]: -16% [at 17.1 µM, percent relative to cAMP agonist control]
Potency [3]: inactive
activity change, negative = inhibition [4]: 21.2% [at 30.8 µM]

CCOc1cc(/C=C2\CCCc3c2nc2ccccc2c3C(=O)O)ccc1OC
Potency [1]: inactive
Potency [2]: 112 µM (active)
Potency [3]: inactive
Potency [4]: inactive
Potency [5]: 100 µM (active)

COc1ccc(N=Cc2sc(O)c3ccccc23)cc1
Potency [1]: inactive
activation [2]: 2.81% [at 17.1 µM, percent relative to cAMP agonist control]
Potency [3]: inactive
activity change, negative = inhibition [4]: 46.8% [at 30.8 µM]
activation [5]: 29% [at 30.8 µM]

O=C(N=c1ccn(-c2nc3ccccc3nc2NS(=O)(=O)c2ccccc2)cc1)c1ccccc1Cl
Potency [1]: inactive
Potency [2]: 89.1 µM (active)
Potency [3]: 75.7 µM (active)
Potency [4]: inactive
Potency [5]: 79.4 µM (active)

Cc1ccc(-c2csc3ncnc(Nc4ccc(C(=O)O)cc4)c23)cc1
Potency [1]: inactive
Potency [2]: inactive
Potency [3]: inactive
Potency [4]: inactive
Potency [5]: inactive

COC(=O)c1c(SC)nc2ccccc2c1OCc1ccc(C)cc1C
Potency [1]: inactive
Potency [2]: inactive
Potency [3]: inactive
Potency [4]: inactive
Potency [5]: inactive

CCC(C)n1c(=N)c(C#N)cc2c(=O)n3ccccc3nc21 (centres undefined)
Potency [1]: inactive
activation [2]: -1.22% [at 17.1 µM, percent relative to cAMP agonist control]
Potency [3]: inactive
activity change, negative = inhibition [4]: -20.2% [at 30.8 µM]
activation [5]: -4.07% [at 30.8 µM]

CCN(CC)c1ccc2cc(-c3nc(-c4ccccc4)no3)c(=O)oc2c1
Potency [1]: inactive
Potency [2]: 31.6 µM (active)
Potency [3]: 6.01 µM (active)
Potency [4]: inactive
Potency [5]: 56.2 µM (active)

CCOc1ccccc1Oc1nc(C)nc2c1oc1ccccc12
Potency [1]: inactive
Potency [2]: inactive
Potency [3]: inactive
Potency [4]: inactive

CCCN1C(=O)S/C(=C/c2ccc(N3CCOCC3)o2)C1=O
Potency [1]: inactive
Potency [2]: 112 µM (active)
Potency [3]: 67.5 µM (active)
Potency [4]: inactive
Potency [5]: inactive

Cc1ccc(S(=O)(=O)C2(C(=O)Nc3ccc(Br)cc3)CC2)cc1
Potency [1]: inactive
activation [2]: 6.34% [at 17.1 µM, percent relative to cAMP agonist control]
Potency [3]: inactive
activity change, negative = inhibition [4]: -6.73% [at 30.8 µM]

O=[N+]([O-])c1ccc(N(c2ccccc2)c2ccccc2)cc1
Potency [1]: inactive
activation [2]: 3.9% [at 17.1 µM, percent relative to cAMP agonist control]
Potency [3]: inactive
activity change, negative = inhibition [4]: -24.8% [at 30.8 µM]
activation [5]: 15.8% [at 30.8 µM]

O=C(O)c1cccc(-c2ccc(/C=c3/sc4nc5ccccc5n4c3=O)o2)c1
Potency [1]: inactive
Potency [2]: inactive
Potency [3]: inactive
Potency [4]: inactive
Potency [5]: inactive

N=C1/C(=C\c2coc3ccc(O)cc3c2=O)C(=O)N=C2SC=CN12
Potency [1]: inactive
Potency [2]: 112 µM (active)
Potency [3]: inactive
Potency [4]: inactive
Potency [5]: 44.7 µM (active)

O=C(Cn1ccc(=O)[nH]c1=O)c1ccc([N+](=O)[O-])o1
Potency [1]: inactive
activation [2]: 15.2% [at 17.1 µM, percent relative to cAMP agonist control]
Potency [3]: inactive
activity change, negative = inhibition [4]: -11.8% [at 30.8 µM]
activation [5]: 18.6% [at 30.8 µM]

CCOC(=O)c1sc2nc3c(SCC(=O)O)cc(C(=O)c4cc(F)ccc4O)cn3c(=O)c2c1C
Potency [1]: 9.53 µM (active)
Potency [2]: inactive
Potency [3]: inactive
Potency [4]: inactive
Potency [5]: inactive

O=C(c1cccs1)N(Cc1cccnc1)c1nc2c(Cl)cccc2s1
Potency [1]: inactive
Potency [2]: inactive
Potency [3]: inactive
Potency [4]: inactive

N#CC(Sc1ccccn1)c1ccc(Cl)cc1Cl (centres undefined)
Potency [1]: inactive
Potency [2]: inactive
Potency [3]: inactive
Potency [4]: inactive
Potency [5]: inactive

COc1ccc(CN(C(=O)c2cccs2)c2ccccc2)cc1
Potency [1]: inactive
activation [2]: 16.8% [at 17.1 µM, percent relative to cAMP agonist control]
Potency [3]: inactive
activity change, negative = inhibition [4]: -5.93% [at 30.8 µM]
activation [5]: 12% [at 30.8 µM]

CN(C)c1ccc(C2C=C(c3ccc(Cl)cc3OC(F)F)Nc3ncnn32)cc1 (centres undefined)
Potency [1]: inactive
activation [2]: 4.39% [at 17.1 µM, percent relative to cAMP agonist control]
Potency [3]: inactive
activity change, negative = inhibition [4]: -14.7% [at 30.8 µM]

Cc1cccn2c(=O)c(/C=C(\C#N)c3nc4ccccc4n3C)c(Oc3ccc(Br)cc3)nc12
Potency [1]: inactive
Potency [2]: inactive
Potency [3]: inactive
Potency [4]: inactive
Potency [5]: 39.8 µM (active)

COc1ccc(O)c(C(=O)c2cc(SCC(=O)O)c3nc4sc5c(c4c(=O)n3c2)CCCC5)c1
Potency [1]: 23.9 µM (active)
Potency [2]: inactive
Potency [3]: inactive
Potency [4]: inactive
Potency [5]: inactive

CN(Cc1cccs1)c1nc(-c2cccnc2)nc2ccccc12
Potency [1]: inactive
activation [2]: 12.1% [at 17.1 µM, percent relative to cAMP agonist control]
Potency [3]: inactive
activity change, negative = inhibition [4]: -10.3% [at 30.8 µM]
activation [5]: 51% [at 30.8 µM]

CC(C)n1cc(/C=C/c2cc[n+](C)cc2)c2ccccc21
Potency [1]: inactive
Potency [2]: 112 µM (active)
Potency [3]: inactive
Potency [4]: inactive
Potency [5]: 56.2 µM (active)

COc1ccc(NC(=O)c2c(-c3ccccc3)c(-c3ccccc3)nn(C)c2=O)c(OC)c1
Potency [1]: inactive
Potency [2]: inactive
Potency [3]: inactive
Potency [4]: inactive

O=C(N/N=C/c1cccnc1)c1cc(-c2ccccc2OCc2ccccc2)n[nH]1
Potency [1]: inactive
Potency [2]: 89.1 µM (active)
Potency [3]: inactive
Potency [4]: inactive
Potency [5]: 25.1 µM (active)

O=C(Cn1c(=O)n(-c2ccccc2)c(=O)c2c3c(sc21)CCC3)c1ccc(Br)cc1
Potency [1]: inactive
Potency [2]: inactive
Potency [3]: inactive
Potency [4]: inactive
Potency [5]: inactive

CC(C)(C)CNC(=O)c1cccc2c1C(=O)c1ccc(-c3cc4ccccc4o3)cc1S2(=O)=O
Potency [1]: inactive
Potency [2]: 79.4 µM (active)
Potency [3]: inactive
Potency [4]: inactive
Potency [5]: inactive

COc1cc(C2CC(=O)Oc3cc(C)cc(C)c32)cc(OC)c1OC (centres undefined)
Potency [1]: inactive
Potency [2]: inactive
Potency [3]: 1.51 µM (active)
Potency [4]: inactive
Potency [5]: inactive

N#C/C(=C\c1ccc(N2CCOCC2)o1)c1nc2ccccc2[nH]1
Potency [1]: inactive
Potency [2]: 112 µM (active)
Potency [3]: inactive
Potency [4]: inactive
Potency [5]: 39.8 µM (active)

CCN(CC)C(=O)c1ccc(/C=C/c2c[nH]c3ccccc23)[n+](C)c1
Potency [1]: inactive
activation [2]: 6.96% [at 17.1 µM, percent relative to cAMP agonist control]
Potency [3]: inactive
activity change, negative = inhibition [4]: 70% [at 30.8 µM]
Potency [5]: 15.8 µM (active)

CCN(CC)c1ccc2cc(C(=O)Nc3ccccn3)c(=O)oc2c1
activity change, negative = inhibition [6]: 7.12% [at 17.2 µM]
Potency [7]: 3.98 µM (active)
Potency [1]: inactive
Potency [2]: 100 µM (active)
Potency [3]: inactive
Potency [4]: inactive
Potency [5]: inactive

COc1ccc(N=Cc2c(O)n(-c3cccc(C)n3)c(=O)c3ccccc23)c(OC)c1
Potency [1]: inactive
activation [2]: -25.1% [at 17.1 µM, percent relative to cAMP agonist control]
Potency [3]: inactive
activity change, negative = inhibition [4]: 31% [at 30.8 µM]
activation [5]: 19.8% [at 30.8 µM]

COc1cc(/C=C2/C(=O)c3cccc([N+](=O)[O-])c3C2=O)c(Br)cc1O
Potency [1]: 23.9 µM (active)
Potency [2]: inactive
outcome [3]: inactive; activator; fitted 0.0301 uM [at 12.7 µM]
Potency [4]: inactive
Potency [5]: 31.6 µM (active)

CCCCCn1nc(-c2ccccc2)c2nc3ccccc3nc21
Potency [1]: inactive
activation [2]: 2.69% [at 17.1 µM, percent relative to cAMP agonist control]
Potency [3]: inactive
activity change, negative = inhibition [4]: 19.6% [at 30.8 µM]
activation [5]: 10.8% [at 30.8 µM]

CCOc1ccccc1NC(=O)CSc1nccn1-c1cccc(C)c1
Potency [1]: inactive
Potency [2]: inactive
Potency [3]: inactive
Potency [4]: inactive
Potency [5]: inactive

NC(=O)c1c(NC(=O)c2ccccc2)sc2c1CCN(Cc1ccccc1)C2
Potency [1]: inactive
Potency [2]: 112 µM (active)
Potency [3]: 84.9 µM (active)
Potency [4]: inactive
Potency [5]: 39.8 µM (active)
